PNC inhibitor: perinucleolar compartment assembly inhibition; PC3M PTB-GFP, PNC prevalence imaging, 16 h; stronger effect = lower value; activity change (PNC), negative = inhibition, % at 10 µM; 140,000 compounds, 3.1% hits;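 active means readout at or below -70, meaning at least 70% loss of cells showing the perinucleolar compartment, a nuclear body marking cancer cells; inconclusive means readout between -30 and a set limit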;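 further: plate controls were DMSO wells for no effect and camptothecin positive control wells for full effect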
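Compounds are pinned in duplicate onto adhered PC3M cells stably expressing GFP-tagged PTB and incubated 16 h at 37 C. Cells are then fixed, nuclei stained with Hoechst, and PNC-positive cells counted.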
ALDH1A1 block: blocks purified human ALDH1A1 activity. P00352. Purified ALDH1A1, NADH fluorescence, propionaldehyde substrate. Potency, µM (highest dose often 75.3 µM), inactives show at the top dose activity, negative = inhibition, usual class: inhibitors. 220,000 compounds, 7.3% hits. AID 1030;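 further: potency means the concentration at half of the fitted maximal effect; plate controls were no enzyme wells and a reference inhibitor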
Target sequence (P00352 whole entry, looked up): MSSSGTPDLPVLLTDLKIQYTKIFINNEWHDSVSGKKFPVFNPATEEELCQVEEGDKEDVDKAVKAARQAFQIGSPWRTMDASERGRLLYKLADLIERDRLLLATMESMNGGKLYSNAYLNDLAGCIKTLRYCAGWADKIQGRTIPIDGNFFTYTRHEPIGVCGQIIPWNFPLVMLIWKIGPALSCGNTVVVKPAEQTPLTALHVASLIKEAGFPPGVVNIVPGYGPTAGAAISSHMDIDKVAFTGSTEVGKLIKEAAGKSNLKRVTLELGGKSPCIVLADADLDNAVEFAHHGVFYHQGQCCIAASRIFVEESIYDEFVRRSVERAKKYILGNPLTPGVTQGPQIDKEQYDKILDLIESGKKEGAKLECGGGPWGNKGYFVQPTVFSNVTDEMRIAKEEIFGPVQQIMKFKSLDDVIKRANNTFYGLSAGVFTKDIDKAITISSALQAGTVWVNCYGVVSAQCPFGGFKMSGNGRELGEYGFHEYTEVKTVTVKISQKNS
Lamin A splicing: changes lamin A minigene splicing in HeLa cells; HeLa LMNA splicing GFP/RFP minigene ratio, 48 h; Potency, µM (titrated, usually from 46.1 µM), inactives show top-dose ratio change, negative = inhibition, actives largely listed as inhibitors; 200,000 compounds, 0.01% hits; AID 1487; active means well fitted inhibition curve with a large enough effect in the signal ratio, with a control signal flat, not every such curve was filed as active; inconclusive means small, poorly fitted or top-dose-only effect, or effect the other way, or a change in a side signal; the % refers to the signal ratio; further: potency means the concentration at half of the fitted maximal effect
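S3 HeLa cells stably expressing lamin A-EGFP splicing minigene plus DsRed2, 600 cells/well, 48 h compound exposure at 37C. Laser-scanning cytometry; analysed as GFP (500-530 nm)/RFP (575-640 nm) total intensity ratio; 0.5% DMSO vehicle.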
ALOX12 inhib: blocks human 12-lipoxygenase activity; purified 12-hLO, xylenol orange hydroperoxide absorbance; Potency, µM (titrated, usually from 57.1 µM), inactives show at the top dose activity change, negative = inhibition, most hits filed as inhibitors; 150,000 compounds, 0.12% hits; AID 1452; active means well fitted inhibition curve with a large enough effect; inconclusive means small, poorly fitted or top-dose-only effect; further: potency means the concentration at half of the fitted maximal effect; nearly all actives have a fitted effect of over 55% in size
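Xylenol orange chromogenic assay: hydroperoxide from 12hLO oxidises Fe(II), giving red-shifted Fe(III)-XO absorbance. Conditions: 150 nM enzyme, 40 uM arachidonic acid, 25 mM Hepes pH 7.0, 0.01% Triton X-100, 30 min, room temperature.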
HPGD inh: blocks human HPGD enzyme activity; P15428; 150,000 compounds, 4.3% hits; purified HPGD, NADH fluorescence kinetic, PGE2 substrate; Potency, µM, inactives show at the highest dose activity change, negative = inhibition, usual class: inhibitors; further: potency means the concentration at half of the fitted maximal effect
Target sequence (P15428 whole entry, looked up): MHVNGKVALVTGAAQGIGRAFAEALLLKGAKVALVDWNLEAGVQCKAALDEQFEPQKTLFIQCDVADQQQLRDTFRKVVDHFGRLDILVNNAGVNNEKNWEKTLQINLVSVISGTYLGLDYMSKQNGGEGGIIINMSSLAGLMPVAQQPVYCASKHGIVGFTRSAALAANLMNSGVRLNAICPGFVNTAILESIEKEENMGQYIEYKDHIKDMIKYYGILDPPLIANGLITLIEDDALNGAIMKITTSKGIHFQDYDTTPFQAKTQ
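NADH formation kinetics: reaction with 30 uM PGE2 and 1 mM NAD+ (final), 20 nM enzyme, Tris-HCl pH 8 with Tween 20, after 15 min compound preincubation at room temperature. Fluorescence change, last versus first of five reads.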
* marks the source's active call; other numbers are inactive results; ? = inconclusive; nt = not tested or not shown; [ ] = dose if it differs, or a comment. Compounds with a hit are over-represented: about 10% of the library has one in this group of screens. Unless noted, the call rests on the fitted dose curve; in most records, active means well fitted inhibition curve with a large enough effect (not every such curve was filed as active); inconclusive means small, poorly fitted or top-dose-only effect, or another doubt; inactive means no such curve, though single readings can be large or run the other way. Unless noted, on the % scale 0 is the no-effect control and ±100 the full control effect.

SMILES | PNC inhibitor | ALDH1A1 block | Lamin A splicing | ALOX12 inhib | HPGD inh
COC(=O)C1=C(C)N(CCc2c[nH]c3ccc(OC)cc23)C(=O)C1 | nt | 17.8µM* | nt | nt | nt
COc1ccc2oc(-c3ccc(O)cc3)cc(=O)c2c1 | nt | ? | nt | 1.5% | ?
O=C(CCC(=O)OCC(=O)c1ccc([N+](=O)[O-])cc1)NC1CCCCC1 | 28.6 | 2.82µM* | 6.8% | 1.6% | -20.0%
O=C(COc1ccc(Cl)cc1)NCCc1csc(-c2ccc(C(F)(F)F)cc2)n1 | nt | nt | 5.2%[46 µM] | nt | nt
CCCCNC(=O)/C=C1\Sc2ccccc2NC1=O | 34.8 | 13.8% | 1.3% | -3.1% | 17.8µM*
CC(C)[C@@H]1NC(=O)[C@H](CCCCN)NC(=O)[C@H](Cc2c[nH]c3ccccc23)NC(=O)[C@H](Cc2ccc(O)cc2)NC(=O)[C@H](C)N(C)C(=O)[C@H](Cc2ccccc2)NC1=O | nt | nt | nt | -5.6% | nt
O=C(CSc1nnc2scc(-c3ccccc3)n12)Nc1ccc2c(c1)OCCO2 | ? | 15.8µM* | -15.4% | -2.9% | -8.4%
CCCCc1nn2c(=O)cc(COC(=O)C3CCCCC3)nc2s1 | nt | nt | 1.7%[46 µM] | nt | nt
Cc1ccc(C)c(-n2cc(-c3ccccc3)nc2SCC(=O)Nc2ccccc2)c1 | nt | nt | -9.4%[46 µM] | nt | nt
CC1(C)CC(=O)C2=C(C1)NC(=O)NC2c1ccccc1 (stereo unspecified) | nt | 11.1% | -4.2%[46 µM] | nt | nt
O=C(c1ccc(F)cc1)N1CCN=C1c1ccccc1 | -96.1* | -3.5% | 1.2% | -1.2% | -5.8%
Cc1ccccc1N/C(=C(/C(Cl)=C(Cl)Cl)[N+](=O)[O-])n1nnc2ccccc21 | -3.3 | 14.1µM* | 11.6% | -9.0% | -14.7%
CSc1sc(C(=O)NNC(C)=O)c2c1C1(CCC2)SCCS1 | nt | ? | 2.6%[46 µM] | nt | nt
FC(F)(F)c1cc(-c2ccco2)nc(NCc2cccs2)n1 | -8.6 | 8.91µM* | 15.5% | -13.8% | -16.1%
COc1ccc(S(=O)(=O)N(CC(=O)N2CCN(c3ccccc3OC)CC2)c2ccccc2)cc1 | 22.5 | 7.08µM* | ? | 2.2% | -21.0%
COCCOCC(O)CN1CCN(c2ccc(C)cc2)CC1 (stereo unspecified) | 1.0 | 11.2µM* | 5.7% | -18.6% | -2.6%
Cc1ccc(NC(=O)c2ccc(CNc3c(N4CCOCC4)c(=O)c3=O)cc2)cc1 | ? | ? | 0.3% | -4.0% | -23.6%
COc1ccccc1CNC(=O)CCS(=O)(=O)c1ccc2c(c1)CCN2C(C)=O | nt | nt | 5.0%[46 µM] | nt | nt
CCCC(=O)Nc1cc(S(=O)(=O)N(CC)CC)ccc1Cl | -18.8 | 12.6µM* | -1.5% | 5.1% | -23.8%
O=C(COC(=O)c1ccc(NS(=O)(=O)c2ccc3c(c2)OCCO3)cc1)NCC1CCCO1 (stereo unspecified) | -92.4* | -9.4% | 2.1% | 0.3% | -22.5%
CCOC(=O)CCN1C(=O)[C@H]2[C@H]3[C@H](O)[C@H](O)C/C(=N/OCC(C)C)[C@@H]3CC[C@@H]2C1=O | nt | 12.3%[13.5 µM] | nt | nt | nt
COc1ccc(CN(C(=O)CSc2nnc(-c3ccccc3C)o2)c2ccc(F)cc2)cc1 | 71.9 | 2.51µM* | ? | -3.8% | ?
CCOc1cccc(C(=O)N(Cc2ccco2)C2CCS(=O)(=O)C2)c1 (stereo unspecified) | 130.0 | -4.5% | -7.6% | -0.2% | -5.0%
Cn1cccc1C(=O)N1CCC[C@@]2(CCN(Cc3ccccc3)C2)C1 | nt | -8.8% | nt | 2.3% | -8.5%
C=CCn1c(O)c(N=NC(=S)Nc2ccc(OC)c(Cl)c2)c2ccccc21 | -17.9 | 22.4µM* | ? | 6.0% | -19.1%
SMILES | PNC inhibitor | ALDH1A1 block | Lamin A splicing | ALOX12 inhib | HPGD inh
Brc1cc2c(cc1/C=N/Nc1nc(N3CCOCC3)nc(N3CCOCC3)n1)OCO2 | -26.2 | 20µM* | -1.2% | -6.3% | -14.7%
Cc1cccc(C(=O)N2CCc3cc(CNC(=O)c4ccnn4C)ccc32)c1 | nt | nt | -11.4%[46 µM] | nt | nt
CCN(CC)S(=O)(=O)c1ccc(Cl)c(NC(=O)c2ccc(C#N)cc2)c1 | -97.0* | ? | ? | -1.3% | 1.9%
CCN(CC)CCCNC(=O)CSc1nc(-c2ccc(OC)cc2)cc(C(F)(F)F)n1 | nt | nt | 3.6%[46 µM] | nt | nt
CC1=CC(C#N)(C#N)C(C#N)(C#N)C(c2ccccc2)N1 (stereo unspecified) | 7.2 | ? | 2.3% | -7.3% | ?
CCN(CC)c1ccc(/C=C2/C(=O)N(c3ccc([N+](=O)[O-])cc3)N=C2N2CCOCC2)cc1 | ? | 4.47µM* | -6.3% | -5.3% | -16.8%
O=C(CSc1ncn(-c2ccccc2)n1)Nc1ccc2c(c1)OCCO2 | -86.1* | ? | 7.4% | -1.6% | -12.1%
O=C(Cn1cnnn1)Nc1ccccc1Cc1ccccc1 | -100.0* | 0.6% | 7.5% | -2.7% | -1.8%
CC(=O)Nn1cc2c(c1-c1ccccc1)c(=O)n(C)c(=O)n2C | -137.9* | ? | ? | -3.0% | ?
CCN(C)Cc1c(C(=O)N2CCc3ccccc3C2)nc2ccc(Cl)cn12 | nt | -15.2% | nt | nt | nt
Cc1ncn(-c2ccccc2O)c1C | nt | ? | nt | -3.2%[11.4 µM] | ?
C[C@H](CN(C)C)C(=O)c1ccccc1C(=O)O | nt | -1.7%[13.5 µM] | nt | -5.6%[11.4 µM] | -10.3%
O=C(NCc1cccc(F)c1)c1noc2c1CCCC2 | ? | ? | ? | 7.4% | 20µM*
O=C(C[n+]1cn(C(F)F)c2ccccc21)c1ccc(Br)cc1 | nt | 8.91µM* | ? | nt | nt
O=C(CCNc1cccc(F)c1)c1cc2ccccc2o1 | nt | 0.0251µM* | nt | nt | nt
O=C1CSC(=Nc2ccccc2)N1Cc1ccccc1 | nt | -4.1% | nt | nt | nt
COc1cccc([C@@H]2Oc3ccc(OC)cc3C(=O)[C@H]2OC(=O)Nc2ccc(OC(F)F)cc2)c1 | nt | 0.8% | nt | nt | -8.1%
COc1cc(C=O)ccc1OCCOCCOc1ccc(Cl)cc1 | 18.5 | 3.55µM* | 8.6% | -2.4% | -28.9%
CCn1c2ccc(C)cc2c2nc3cc(C(=O)O)ccc3nc21 | 2.6 | -10.5% | ? | -5.0% | ?
CCOC(=O)c1cc(S(=O)(=O)NCc2cccc(Cl)c2)[nH]n1 | nt | nt | 17.0%[46 µM] | nt | nt
C=CCn1c(O)c(N=NC(=O)OC(C)(C)C)c2ccccc21 | -100.0* | ? | -8.0% | -1.0% | ?
